An excerpt weighted towards active compounds, which were near 7.3% of everything screened.
VACV Venus inh – vaccinia inhibition (Venus reporter). Vaccinia virus Venus reporter expression, fluorescence. Potency, µM (highest dose often 36.5 µM), for the others: at the highest dose activity change, negative = inhibition, actives largely listed as inhibitors. actives 0.46% (n = 330,000). AID 720580; calls by dose curve; tested in A549 cells; also: potency is read from the fitted curve at half-maximal effect; nearly all actives have a fitted effect of over 30% in size
FMDV inh – blocks foot and mouth disease virus | actives 1.2% (n = 410,000) | FMDV antiviral cell-based qHTS | Potency, µM (series often up to 57.9 µM), without a hit: top-dose activity change, negative = inhibition, usual class: inhibitors; calls by dose curve; tested in HEK293T cells; also: read-out not given here; potency is read from the fitted curve at half-maximal effect; nearly all actives have a fitted effect of over 45% in size
HCMV antiviral – inhibitors of human cytomegalovirus; AID 1259415; actives 4.5% (n = 410,000); HFF cells, HCMV-luciferase reporter, 72 h; stronger effect = lower value; activity change, negative = inhibition, % at 57.5 µM; in the data active = activity change below about -60%; inconclusive = no clear call, values can overlap the other calls; inactive = above about -39%
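Inhibition of viral replication was scored as loss of reporter luminescence in HFFs infected with HCMV-luciferase (MOI 1 PFU/cell) for 72 h; compounds tested at 2 doses, normalized to buffer and Salinomycin controls.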
HCV inhibitor – HCV inhibition; Potency, µM (highest dose often 41.8 µM), without a hit: at the top dose activity change, negative = inhibition, most hits filed as inhibitors; actives 3.4% (n = 340,000); Huh7.5.1 HCVcc-Cre infection, luciferase reporter, 44 h; active = well fitted inhibition curve with a large enough effect; inconclusive = small, poorly fitted or top-dose-only effect, or another doubt; inactive = no such curve, though single readings can be large or run the other way; also: potency is read from the fitted curve at half-maximal effect
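Compounds are dispensed onto cells plated 4 h earlier at 1,000 per well, with HCVcc-Cre virus (about 0.5 moi) added next. Following 44 h of culture, luminescent signal is measured for 15 sec after 15 min with substrate at room temperature.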
Vaccinia mCherry – vaccinia inhibition (mCherry reporter) | Vaccinia virus mCherry reporter infection, fluorescence | AID 720579 | Potency, µM (series often up to 36.5 µM), for inactives: at the top dose activity change, negative = inhibition, hits mostly inhibitors | actives 0.63% (n = 310,000); calls by dose curve; tested in A549 cells; also: potency is read from the fitted curve at half-maximal effect; nearly all actives have a fitted effect of over 35% in size
* hit, by the source's call; i = inactive; ? = inconclusive; · = no result shown; + = active, no number; ! = a repeat was not active; [ ] = dose if it differs, or a comment. % is scaled to controls: 0 for no effect and ±100 for the full control effect.

SMILES	VACV Venus inh	FMDV inh	HCMV antiviral	HCV inhibitor	Vaccinia mCherry
COc1ccc(SCCc2nnc(-c3ccccc3)o2)cc1	·	-1.3%	-97.5*	-4.6%	·
OC(CNCc1ccccc1)Cn1ccc2ccccc21 (configuration not stated)	·	0.0%	-6.1	11.2µM*	·
COc1ccc(-c2noc(N3CCC(C(=O)NC(C)c4ccccc4)CC3)n2)cc1 (configuration not stated)	-13.7%	?	-63.0*	?	i
O=C1NC(=O)c2c1c(-c1ccccc1)cc1[nH]c3ccc(O)cc3c21	·	-34.9%	·	·	·
Cc1nc2ccccn2c1C(=O)N/N=C/c1ccccc1	·	-3.3%	-3.1	7.6%	·
Cc1ccc(N(CC(=O)NCc2ccco2)C(=O)CCC(=O)Nc2nccs2)cc1C	-8.5%	6.4%	22.7	-2.2%	i
CCCCN([C@H](CO)C(C)C)S(=O)(=O)c1ccccc1Br	-21.3%	0.0%	-14.6	-6.4%	-5.5%
Cc1ccc(C)c(Sc2ccc(NC(=O)CCN3C(=O)NC4(CCCC4)C3=O)cc2)c1	·	?	-7.0	?	·
Cc1ccc(-c2cc(C(F)F)nc(NCc3cccnc3)n2)cc1	?	?	37.7	6.31µM*	-18.5%
CCC(=O)Nc1sc(Cc2ccc3c(c2)OCO3)c(C)c1C(N)=O	·	-12.4%	-11.8	-18.8%	·
CCCC(C(=O)NC1CCCC1)N(Cc1ccc(F)cc1)C(=O)c1snc(C(N)=O)c1N (configuration not stated)	2.8%	-5.2%	42.1	-6.8%	i
Cc1ccc(-n2c3c(cc(-c4nc(-c5ccc(Cl)cc5)cs4)c2=O)C(=O)CC(C)(C)C3)cc1C	-4.1%	10.4%	3.9	·	-6.6%
CCOc1ccccc1NC(=O)CSc1n[nH]c(=O)n1-c1ccccc1	·	-21.9%	19.2	?	·
COc1ccc(/C=C2\SC(=S)N(CCCC(=O)Nc3ccc(O)cc3)C2=O)cc1	0.0%	2.4%	+	?	?
Cc1ccc(-n2ccnc(NCCc3ccc(S(N)(=O)=O)cc3)c2=O)c(C)c1	-9.6%	0.0%	-36.2	·	-20.2%
COc1ccc(-c2cc(NC=O)c3ncc(-c4ccc(C(C)=O)cc4)n3c2)cc1OC	?	-25.5%	44.4	·	?
CCc1nn2cc(C(=O)c3cc(C)ccc3O)cnc2c1-c1ccc(F)cc1	-13.3%	?	-17.8	?	-12.8%
COc1ccccc1C1CN(Cc2ccc(Sc3nncn3C)o2)Cc2ccccc2O1 (configuration not stated)	-7.4%	-2.5%	·	·	-13.0%
COc1ccccc1OCC(=O)OC/C(O)=C(\C#N)c1nc2ccccc2[nH]1	·	2.2%	-99.4*	-12.2%	·
Cc1cccc2cc(C#N)c(SCC(=O)N3CC(=O)Nc4ccccc43)nc12	?	?	-96.5*	?	·
COc1ccccc1N1CC(O)=C(c2nc3ccccc3c(=O)[nH]2)C1=N	?	·	-9.1	?	5.62µM*
CC1=CC2C(C)(C)CC(=O)C[C@]2(C)CC1COc1ccc2c(c1)CC(=O)C=C2 (some centres not stated)	·	0.0%	·	·	·
Fc1ccccc1Cn1c(-c2ccccc2)nc2ccccc21	-7.2%	?	-61.3*	·	4.3%
CCCC(=O)NC(=S)Nc1ccccc1C(=O)OC	-11.0%	-17.1%	-4.7	11.1%	-14.3%
C=C(C)C(=O)N1CCN(C(=O)C(=C)C)c2ccccc21	-8.0%	10.2%	65.1	4.8%	-1.5%
SMILES	VACV Venus inh	FMDV inh	HCMV antiviral	HCV inhibitor	Vaccinia mCherry
CC1C(=O)C(C)(C)C(=O)OC1c1ccccc1 (configuration not stated)	·	5.2%	-38.7	6.5%	·
C=CCc1ccc(OCc2ccc(C(=O)O)o2)c(OC)c1	-15.8%	14.1µM*	179.5	21.9%	i
CC[C@H](C)[C@H]1CNC(=O)C(=O)N1CC1CCN(CC(C)C)CC1	·	·	-1.3	·	·
O=C(c1cc(COc2cccc3cnccc23)on1)N1CCCC(CCCO)C1 (configuration not stated)	·	31.6µM*	-85.5*	1.41µM*	·
Cc1cccc(C)c1-n1ncc(C(=O)Nc2ccc3c(c2)OCO3)c1C1CCN(C(=O)OC(C)(C)C)CC1	-7.2%	4.7%	7.2	·	0.9%
COc1ccccc1N1CCN(C(=O)C2CCN(S(=O)(=O)c3ccc(F)cc3)CC2)CC1	·	-11.5%	37.2	-1.1%	·
Cc1c2ccccc2c(C)c2c1ccc1ccccc12	-20.7%	13.3%	6.2	10µM*	-3.5%
COc1cccc(NC(=S)Nc2cc(C)cc(C)n2)c1	-4.3%	53.3%	-66.8*	?	-4.7%
CCC[C@H](CN[C@@H](CNC)[C@H](C)CC)NCCc1cc(C(F)(F)F)cc(C(F)(F)F)c1	20µM*	?	-78.0*	?	?
CCCCNc1nc(Nc2ccc(C)c(Cl)c2)c2cnn(C)c2n1	·	?	1.1	12.6µM*	·
CCOC(=O)c1c(NC(=O)C(NCCN(C)C)c2ccccc2)sc2c1CCCC2 (configuration not stated)	-21.9%	-16.1%	-26.1	0.891µM*	?
N#Cc1c(NC(=O)COC(=O)c2ccc(O)cc2O)sc2c1CCC2	·	-18.3%	?	7.08µM*	·
COc1ccc(S(=O)(=O)Nc2cccc(-c3ccc(N4CCCC4)nn3)c2)c(OC)c1	-27.8%	32.5%	-5.1	·	-28.1%
Nc1nc(-c2ccc([N+](=O)[O-])cc2)cs1	-11.1%	30.2%	-79.3*	-2.0%	-12.5%
CC1(C)CC(C(CCN(Cc2ccccc2)C(=O)c2ccco2)c2ccc(F)cc2)CCO1 (configuration not stated)	?	14.1µM*	-8.2	?	?
Cc1ccccc1OCCCCn1c(CO)nc2ccccc21	-13.4%	?	-93.9*	11.2µM*	i
COc1ccc(OC)c(CCNC(=O)C(C)n2nc(C)c3c(C)n(-c4ccc(C)cc4)nc3c2=O)c1 (configuration not stated)	-28.3%[7.34 µM]	3.55µM*	-76.7*!	2.82µM*	-22.3%[7.34 µM]
O=c1c(-c2ccc(F)cc2)nc2cnc(Nc3ccccc3)nc2n1Cc1cccs1	·	-2.2%	·	·	·
CCC(C(=O)Nc1ccccc1C(=O)OC)n1c(C)c2cnn(-c3ccccc3)c(=O)c2c1C (configuration not stated)	-4.7%	?	-2.7	·	-6.8%
Cc1ccc2nc3n(c(=O)c2c1)-c1ccc(Cl)cc1C(=O)NC3CC(C)C (configuration not stated)	·	·	-27.6	-0.1%	·
COc1ccccc1/C=C\C(=O)O	-5.1%	-10.1%	·	·	-7.8%
CCCCc1ccc(Nc2cc(C)nc(-n3nc(C)cc3C)n2)cc1	-9.8%[7.34 µM]	-24.2%	-96.8*	·	-1.5%[7.34 µM]
COCc1nnc(NC(=O)c2ccc(S(=O)(=O)N3CCCC3)cc2)o1	-2.6%	-4.3%	-60.8*	22.2%	-14.8%
O=C(CNc1cccc(S(=O)(=O)N2CCCCC2)c1)Nc1ccc(C(F)(F)F)cc1	?	?	-79.0*	·	-22.9%
CC1CCCN(CC(=O)Nc2cc(S(=O)(=O)N3CCOCC3)ccc2N2CCCC2)C1 (configuration not stated)	·	-5.9%	-38.4	11.3%	·
OC[C@H]1OC(O)[C@H](O)[C@@H](O)[C@H]1O (some centres not stated)	-11.1%	-21.8%	-61.3*	-15.3%	-0.7%
